# In PubChem BioAssay:
# Activity calls are given as the source filed them. Unless noted, no stated cut-off is given here; in the data, active means inhibition above about 80%; inactive means the rest.
# Key:
# [1] = LFS_MB_P medulloblastoma growth inhibition, cell-based, chromothripsis tumors, cisplatin or BGB combos (AID 1671449); details: LFS_MB_P medulloblastoma cells;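 further: cells exposed for 96 hours; 0% = vehicle DMSO and 100% = killing by high DMSO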
# [2] = HDN33 neuroblastoma growth inhibition, cell-based, chromothripsis tumors, cisplatin or BGB combos (AID 1671450); details: HDN33 neuroblastoma cells, stronger effect = higher value;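 further: cells exposed to compound for four days; 0% = vehicle DMSO and 100% = cell killing by high DMSO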
# [3] = ICB984 medulloblastoma cell growth inhibition, synergistic combos for chromothripsis tumors, cisplatin or BGB combos (AID 1671451; call rule not given here;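 further: cells exposed for 96 hours before readout; 0% = vehicle DMSO and 100% = killing by high DMSO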); details: ICB984 medulloblastoma cells, drug combinations, stronger effect = higher value
# [4] = LFS_MB_1R medulloblastoma cell growth inhibition, synergistic combos for chromothripsis tumors, cisplatin or BGB combos (AID 1671452); details: LFS_MB_1R medulloblastoma cells, stronger effect = higher value;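 further: cells exposed for 96 hours before readout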
# [5] = HTB85 osteosarcoma cell growth inhibition, synergistic combos for chromothripsis tumors, BGB or cisplatin IC20 combos (AID 1671453); details: HTB85 osteosarcoma cells, drug combinations, stronger effect = higher value;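 further: cells exposed for 96 hours before readout; 0% = vehicle DMSO and 100% = high DMSO killing control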
# [6] = CRL2098 osteosarcoma cell growth inhibition, synergistic combos for chromothripsis tumors, BGB or cisplatin IC20 combos (AID 1671454); details: CRL2098 osteosarcoma cells, drug combinations, stronger effect = higher value;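 further: cells exposed for 96 h before readout; 0% = vehicle DMSO and 100% = killing by high DMSO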
# [7] = HD-MB03 medulloblastoma cell growth inhibition, synergistic combos for chromothripsis tumors, BGB or cisplatin IC20 combos (AID 1671455; in the data active means inhibition above about 83%;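 further: 0% = vehicle DMSO and 100% = high DMSO as cytotoxic control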); details: HD-MB03 medulloblastoma cells, stronger effect = higher value
# [8] = UWB1.289 ovarian carcinoma cell growth inhibition, synergistic combos for chromothripsis tumors, BGB or cisplatin combos (AID 1671456); details: UWB1.289 ovarian carcinoma cells, stronger effect = higher value;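 further: cells exposed to compound for four days; 0% = vehicle DMSO and 100% = killing by high DMSO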
# [9] = LFS_MB_2R medulloblastoma cell growth inhibition, synergistic combos for chromothripsis tumors, cisplatin combos (AID 1671457); details: LFS_MB_2R medulloblastoma cells, stronger effect = higher value;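 further: cells exposed to compound for four days before readout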
# [10] = MDA-MB-436 breast carcinoma cell growth inhibition, synergistic combos for chromothripsis tumors, BGB or cisplatin combos (AID 1671458; call rule not given here;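 further: cells exposed for 96 hours; 0% = vehicle DMSO and 100% = killing by high DMSO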); details: MDA-MB-436 breast carcinoma growth inhibition, drug combinations, stronger effect = higher value
# [11] = UWB1.289_BRCA1 ovarian cancer growth, cell-based, BGB or cisplatin combinations (AID 1671459); details: UWB1.289 BRCA1 ovarian carcinoma, drug combinations, stronger effect = higher value
# [12] = human astrocyte viability loss, single and combined drugs, cytotoxicity control for chromothriptic childhood tumor combination screen, cell-based, BGB or cisplatin IC20 combos (AID 1671460); details: Human astrocytes, drug combinations, stronger effect = higher value;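 further: cells exposed to compounds for 96 hours before viability readout; 0% = vehicle and 100% = killing control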
# [13] = growth inhibition of BT084 medulloblastoma cells, cell-based, ICGC_MB145, cisplatin and BGB IC40 combos (AID 1671461); details: drug combinations, stronger effect = higher value;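 further: cells exposed to drugs for 96 hours; 0% = vehicle DMSO and 100% = high DMSO full killing control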
# [14] = growth inhibition of RCMB18 medulloblastoma cells, cell-based, cisplatin and BGB IC40 combos (AID 1671462); details: stronger effect = higher value;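 further: cells exposed to compound for four days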
# [15] = growth inhibition of CRL1545 osteosarcoma cells, cell-based, cisplatin and BGB IC20 combos (AID 1671464); details: stronger effect = higher value;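 further: cells exposed to compound for 96 hours before readout; 0% = vehicle DMSO and 100% = high DMSO killing control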
# [16] = measured here: combination with BGB IC40, at 0.05 µM
# [17] = measured here: with BGB IC20 combination, at 0.5 µM
# [18] = measured here: with cisplatin IC20 combination, at 0.5 µM
# [19] = measured here: combination with cisplatin, at 0.5 µM
# [20] = measured here: combination with cisplatin, at 5 µM
structure (smiles),measurement,setting,value
CC(=O)C1(O)Cc2c(O)c3c(c(O)c2C(OC2CC(N)C(O)C(C)O2)C1)C(=O)c1ccccc1C3=O (stereo not drawn),inhibition,"[1]; at 0.5 µM, stronger effect = higher value",-11.2% (inactive)
same,inhibition,"[1]; measured here: combination with BGB IC20, at 0.005 µM",-29.5%
same,inhibition,"[1]; measured here: combination with BGB IC40, at 0.005 µM",-38.8%
same,inhibition,[1]; [16],-19.5%
same,inhibition,"[1]; measured here: combination with cisplatin, at 0.5 µM, stronger effect = higher value",-31.3%
same,inhibition,"[1]; measured here: combination with cisplatin, at 5 µM, stronger effect = higher value",125%
same,inhibition,"[2]; BGB combo, at 5 µM",99.7%
same,inhibition,[2]; at 0.5 µM,98.4% (active)
same,inhibition,"[2]; cisplatin combo, at 5 µM",99.9%
same,inhibition,[2]; [17],97.4%
same,inhibition,[2]; [18],98.5%
same,inhibition,"[2]; single agent, at 5 µM",99.9%
same,inhibition,"[3]; BGB IC20 combo, at 0.005 µM",97.5%
same,inhibition,"[3]; BGB IC40 combo, at 0.005 µM",95.4%
same,inhibition,"[3]; BGB IC40 combo, at 0.05 µM",100%
same,inhibition,[3]; at 0.5 µM,-42.9% (inactive)
same,inhibition,"[3]; cisplatin combo, at 0.05 µM",100%
same,inhibition,"[3]; cisplatin combo, at 0.5 µM",-43%
same,inhibition,"[3]; cisplatin combo, at 5 µM",-1.78%
same,inhibition,"[3]; measured here: 5 uM single agent, at 5 µM",-14.9%
same,inhibition,[4]; at 0.5 µM,102% (active)
same,inhibition,[4]; [16],73.8%
same,inhibition,[4]; [19],103%
same,inhibition,[4]; [20],106%
same,inhibition,[5]; at 0.5 µM,99.6% (active)
same,inhibition,"[5]; measured here: with BGB IC20, at 0.5 µM",99.4%
same,inhibition,"[5]; measured here: with BGB IC20, at 5 µM",99.7%
same,inhibition,"[5]; measured here: with cisplatin IC20, at 0.5 µM",99.8%
same,inhibition,"[5]; measured here: with cisplatin IC20, at 5 µM",99.8%
same,inhibition,"[5]; single agent, at 5 µM",99.9%
same,inhibition,[6]; at 0.5 µM,98.6% (active)
same,inhibition,"[6]; measured here: combination with BGB at IC20, at 0.5 µM",98%
same,inhibition,"[6]; measured here: combination with cisplatin at IC20, at 0.5 µM",98.6%
same,inhibition,[7]; at 0.5 µM,94.5% (active)
same,inhibition,"[7]; measured here: combo with BGB at IC20, at 0.5 µM",89.5%
same,inhibition,"[7]; measured here: combo with cisplatin at IC20, at 0.5 µM",99.8%
same,inhibition,[8]; at 0.5 µM,83.1% (active)
same,inhibition,"[8]; measured here: inhibition with BGB combination, at 0.05 µM",40.5%
same,inhibition,"[8]; measured here: inhibition with cisplatin combination, at 0.05 µM",51.2%
same,inhibition,[9]; at 0.5 µM,75.6% (inactive)
same,inhibition,[9]; [19],88%
same,inhibition,[9]; [20],102%
same,inhibition,[10]; at 0.5 µM,76.4% (inactive)
same,inhibition,"[10]; measured here: BGB combination, at 0.5 µM",65.8%
same,inhibition,"[10]; measured here: BGB combination, at 5 µM",72.7%
same,inhibition,"[10]; measured here: cisplatin combination, at 0.5 µM",82.9%
same,inhibition,"[10]; measured here: cisplatin combination, at 5 µM",92.7%
same,inhibition,"[11]; BGB combination, concentration series, at 5 µM",101%
same,inhibition,[11]; at 0.5 µM,89% (active)
same,inhibition,"[11]; cisplatin combination, concentration series, at 5 µM",97.8%
same,inhibition,[12]; at 0.5 µM,89.9% (active)
same,inhibition,"[12]; measured here: combo with BGB IC20, at 0.5 µM",84%
same,inhibition,"[12]; measured here: combo with cisplatin IC20, at 0.5 µM",91.6%
same,inhibition,[13]; at 0.5 µM,13.8% (inactive)
same,inhibition,"[13]; cisplatin combination, at 0.5 µM",-40.7%
same,inhibition,"[13]; cisplatin combination, at 5 µM",77.4%
same,inhibition,"[13]; measured here: BGB IC40 combination 0.05 uM, at 0.05 µM",-4.42%
same,inhibition,"[13]; single agent, at 5 µM",81.6%
same,inhibition,[14]; at 0.5 µM,75.2% (inactive)
same,inhibition,"[14]; cisplatin combo, at 5 µM",89.9%
same,inhibition,"[14]; measured here: BGB IC40 combination, at 0.05 µM",34.7%
same,inhibition,[14]; [19],76.4%
same,inhibition,"[14]; single agent, at 5 µM",94.4%
same,inhibition,[15]; at 0.5 µM,99.1% (active)
same,inhibition,[15]; [17],98.7%
same,inhibition,[15]; [18],99.3%
same,inhibition,"[15]; single agent, at 0.05 µM",99.4%
same,inhibition,"[15]; single agent, at 5 µM",99.9%
